Here are results for 99 compounds from PubChem BioAssay AID1159524 (National Center for Advancing Translational Sciences (NCATS), 2015).

Hit rate of the full screen: of about 410,000 compounds, about 5,100 (1.2%) were called active. A call without a number means that no potency is given here. Roughly 8% stayed inconclusive and do not appear here. The sample holds actives, similar compounds and a random draw of the others, so the mix is not that of the screen. Calls follow the shape of the full dose curve; tested in HEK293T cells.
Potency is read from the fitted curve at half-maximal effect.

A short description of this assay: High Throughput Screening for Foot and Mouth Disease Virus Antivirals. Also: nearly all actives have a fitted effect of over 45% in size. The conditions noted are these: FMDV antiviral cell-based qHTS; series mostly up to 57.9 µM. (In general: qHTS replaces the single test concentration by a dilution series.)
Consider `CN1CCN(C(=O)O[C@@H]2c3nccnc3C(=O)N2c2ccc(Cl)cn2)CC1`, for which the Potency entry was “inactive”.
For the compound `CCOC(=O)/C(=C\c1ccc([N+](=O)[O-])cc1)C(=O)c1cc(C(C)=O)c(Nc2ccccc2)s1`, the Potency was 15.8 µM (active).
As to `CC(=O)N1CCC2(CCCN(c3ncccn3)C2)CC1`, the Potency result is “inactive”.
For `CCCOc1ccc(NC(=O)CC2C(=O)N(c3ccccc3)C(=O)N2Cc2ccco2)cc1` (centres undefined), the Potency result was “inactive”.
`CNc1nc(-c2ccccc2OC)nc2ccccc12`: the Potency result is “inactive”.
On to `COc1cc(-c2cccnc2)cc2c1OCCN(C(=O)Cc1csc(C)n1)C2`, for which the Potency entry was “inactive”.
`COc1cc(/C=C/C2=CC(C)(C)NC(=S)N2)cc(OC)c1OC`: the Potency result was “inactive”.
`Cc1ccc(-c2nc(S(=O)(=O)c3ccc(C)cc3)c(N3CCCCCC3)o2)cc1`: the Potency entry was “inactive”.
Consider `COc1ccc(CCCOC(Cn2ccnc2)c2ccc(OC)cc2)cc1` (centres undefined), for which the Potency entry was “inactive”.
Regarding `Cc1ccc(-c2cn3c(n2)sc2cc(C(=O)NCCCc4ccccc4)ccc23)cc1`, the Potency result is “inactive”.
`Cc1cc(C)cc(CN2CCc3nnc(C(NS(C)(=O)=O)C(C)C)n3CC2)c1` (centres undefined): the Potency result was “inactive”.
In the case of `COc1cccc(-n2cc(C(=O)NCc3cccc(Cl)c3)c3ccccc3c2=O)c1`, the Potency result is “inactive”.
With `CC(=O)N1CCC2(CCCN(Cc3ccc(C#N)cc3)C2)CC1`, the Potency entry was “inactive”.
Turning to `Cc1nnc(SCc2cccc(Cl)c2)n(N)c1=O`, the Potency result was “inactive”.
Consider `COc1cccc(-c2cc(NCCc3c[nH]c4ccc(OC)cc34)ncn2)c1`, for which the Potency entry was “inactive”.
As for `O=C(CSc1ncc(CO)n1Cc1ccc(Cl)cc1)NCc1ccc(F)cc1`, the Potency entry is “inactive”.
For the compound `COc1ccc(/C=C2\NC(=O)[C@@H]3Cc4ccccc4CN3C2=O)cc1`, the Potency result was “inactive”.
Regarding `CC(=O)Nc1cc(C(=O)NCc2ccc(F)cc2)ccc1Sc1ccc(F)cc1`, the Potency result is “inactive”.
Turning to `Cc1ccc(N2CCN(C(=O)c3cccs3)CC2)c(C)c1`, the Potency result was “inactive”.
For `Cc1nn(CC(=O)NCC2CCCO2)c(=O)c2cc3ccccc3n12` (centres undefined), the Potency result is “inactive”.
On to `C/C(=N\NC(=O)c1ccccc1F)c1ccccn1`, for which the Potency is 12.6 µM (active).
With `CC1=CC(C)(C)Nc2ccc(OC(=O)CN3C(=O)C4CCCCC4C3=O)cc21` (centres undefined), the Potency is 20 µM (active).
Regarding `O=C(c1ccc(F)cc1)C1CCN(CCCCc2ccccc2)CC1`, the Potency entry is “inactive”.
As to `N#Cc1nc(-c2ccc(OCc3ccccc3)cc2)oc1NCCCN1CCOCC1`, the Potency was 39.8 µM (active).
Turning to `COc1ccc2c(c1OC)C(=O)OC2Nc1nc(-c2ccccc2)cs1` (centres undefined), the Potency is 15.8 µM (active).
For the compound `C=CCN1CCN(C(=O)CCCc2ccccc2)CC1`, the Potency was 14.1 µM (active).
For the compound `C=CCOc1ccc(/C=C2\SC(=S)N(CCC(=O)O)C2=O)cc1`, the Potency was 1 µM (active).
As to `CCC(C(=O)Nc1cccc(-c2nc3cccnc3s2)c1C)c1ccccc1` (centres undefined), the Potency result was “inactive”.
Then `Cn1c(=O)c(CCc2ccccc2)nc2cnc(Nc3ccccc3)nc21`, with “inactive”; and `O=C(c1ccco1)N1CCC2(CC1)CN(c1ncccn1)C2`, with “inactive”.
Consider `COc1cc2c(=O)n(C)c3ccccc3c2cc1OC`, for which the Potency entry is “inactive”.
Regarding `O=C(Nc1ccc(S(=O)(=O)N2CCOCC2)cc1)c1ccc2ncsc2c1`, the Potency entry was “inactive”.
In the case of `Cc1no[n+]([O-])c1COc1ccccc1/C=C1\NC(=S)NC1=O`, the Potency entry is “inactive”.
For `Oc1ccc2c(c1)OCC1c3cc4c(cc3OC21)OCO4` (centres undefined), the Potency entry was “inactive”.
Then `Cc1cc(C(=O)COc2ccccc2[N+](=O)[O-])c(C)n1-c1cccc(S(=O)(=O)N2CCOCC2)c1`, with 12.6 µM (active); and `O=C(Nc1ccccc1Cl)N1CCC(CN2CCCC2)CC1`, with “inactive”; and `COc1ccc(C(=O)NCc2ccc(Cl)cc2)cc1S(=O)(=O)N1CCCC1`, with “inactive”.
The result for `Cc1nc2cnc(N3CCNCC3)nc2n(Cc2ccc(F)cc2)c1=O` reads “inactive”; that for `Cc1ccccc1OCC(=O)NNC(=O)c1cc(S(=O)(=O)N(C)C)ccc1N1CCCC1`, “inactive”; that for `COc1cc(C2c3c(oc4ccccc4c3=O)C(=O)N2c2nc(C)c(C)s2)ccc1O` (centres undefined), “inactive”.
With `O=C(CCS(=O)(=O)c1ccc2c(c1)NC(=O)CO2)Nc1cccc(C(F)(F)F)c1`, the Potency result is “inactive”.
As to `O=C(O)C1CCCN1S(=O)(=O)c1ccc(Br)cc1` (centres undefined), the Potency entry was “inactive”.
On to `CC1CCCCC1NC(=O)c1cc(=O)[nH]c2ccccc12` (centres undefined), for which the Potency result is “inactive”.
With `CCCCSc1[nH]c(=O)c(C(=O)OCC)cc1C#N`, the Potency entry was “inactive”.
`CN(NC(=O)c1ccccc1F)c1nc(C(F)(F)F)nc2ccccc12`: the Potency entry is “inactive”.
`CCCCc1c(-c2ccc(Br)cc2)ncn1CCc1ccccc1OC`: the Potency is 35.5 µM (active).
The result for `O=C(Nc1cc(C(=O)Nc2ccc(S(=O)(=O)O)cc2)cc(C(=O)Nc2ccc(S(=O)(=O)O)cc2)c1)Nc1cc(C(=O)Nc2ccc(S(=O)(=O)O)cc2)cc(C(=O)Nc2ccc(S(=O)(=O)O)cc2)c1` reads “inactive”; that for `CCn1cc(C(=O)N2CCN(c3cc(C)ccc3C)CC2)c(=O)c2cc(S(=O)(=O)N(C)C3CCCCC3)ccc21`, “inactive”.
As to `CC(=O)OC1C2(CC3N4C(=O)C5(CO)SSC4(CC31O)C(=O)N5C)OC(C)C(C)(C)C2=O` (centres undefined), the Potency is 2 µM (active).
Turning to `COc1cc(C(=O)Nc2cc(C(F)(F)F)ccc2N2CCOCC2)ccc1O`, the Potency entry was “inactive”.
Turning to `COC1=C[C@]23CCCN2CCc2cc4c(cc2[C@@H]3[C@@H]1O)OCO4`, the Potency entry was “inactive”.
`Cc1ccc(NC(=O)CSc2nc3c([nH]c4ccccc43)c(=O)n2-c2ccccc2)c(C)c1`: the Potency entry is “inactive”.
With `CC(C)CCN1C(=O)c2ccc(C(=O)Nc3cccc(S(N)(=O)=O)c3)cc2C1=O`, the Potency was 28.2 µM (active).
Then `O=C(NCCCN1CCN(c2cccc(Cl)c2)CC1)c1nnc(Cc2ccc(F)cc2Cl)o1`, with “inactive”; and `CC(=O)c1ccc(F)c(-c2cc(C)cc3c2OC(CNC(=O)Cc2c[nH]c4ccccc24)C3)c1` (centres undefined), with “inactive”; and `Cc1ccc(C(=O)Nc2cccc(-c3nc(CNC(=O)c4ccccc4-n4cccn4)c(C)o3)c2)s1`, with “inactive”.
As for `Cc1ccc(NC(=O)Nc2sc3nc4n(c(=O)c3c2C)CCC(C)CC4)c(Cl)c1` (centres undefined), the Potency result was “inactive”.
In the case of `COCC(=O)N1CCC2(CCCN(c3ccccc3)C2)CC1`, the Potency entry was “inactive”.
For the compound `C[C@@]12CCC3C(CC[C@@H]4CC(O)CC[C@@]34C)C1CCC2O` (some centres undefined), the Potency result is “inactive”.
For the compound `COc1cccc(Cn2c(=O)cnc3cncnc32)c1`, the Potency entry is “inactive”.
`Cc1cccc(-n2c(SCC(N)=O)nc3c(oc4ccccc43)c2=O)c1`: the Potency result is “inactive”.
The result for `CCS(=O)(=O)N(C)[C@@H]1c2cc(C#N)ccc2OC(C)(C)[C@H]1O` reads “inactive”; that for `Cc1c(C(=O)N2CCCC2)oc2c1-c1nn(CC(=O)NCc3ccc(OC(C)C)cc3)cc1CC2`, 28.2 µM (active).
For `COc1cc(=O)n2c(c1C(=O)NCc1ccco1)CCN(Cc1ccccc1)CC2`, the Potency result was “inactive”.
For `COc1ccc(S(=O)(=O)NCc2cccn2Cc2cccc(C)c2)cc1`, the Potency entry is “inactive”.
As to `COc1ccc(CNC(=O)c2c[nH]c3c(OC)cc(OC)cc3c2=O)cc1`, the Potency entry is “inactive”.
Regarding `CCOC(=O)C1C(=O)C=C(c2ccc(OC)cc2)CC1c1ccco1` (centres undefined), the Potency result is “inactive”.
For the compound `COc1cccc(-c2ccc(SCC(=O)N3CCN(c4ccccc4)CC3)nn2)c1`, the Potency was 12.6 µM (active).
`Cc1[nH]c(=O)c(C(=O)/C=C/c2ccccc2)c2c1CCCC2`: the Potency is 12.6 µM (active).
`COc1ccc(CCNc2ncnc3c2cnn3-c2ccc(C)cc2)cc1`: the Potency entry is “inactive”.
Turning to `O=C(CSc1nc(Nc2ccccc2)nc(N2CCOCC2)n1)Nc1cc(Cl)ccc1O`, the Potency is 39.8 µM (active).
Consider `COc1ccc(N2CCN(C3=NS(=O)(=O)C(c4cccc(Br)c4)=C3C)CC2)cc1`, for which the Potency entry was “inactive”.
Regarding `O=C(NC(c1ccc(-c2ccccc2)cc1)c1cnccn1)C1CCN(CCOc2ccc(Cl)cc2Cl)CC1` (centres undefined), the Potency is 35.5 µM (active).
Turning to `CN1[C@@H]2CC[C@H]1CC(OC(=O)c1cc(Cl)cc(Cl)c1)C2` (some centres undefined), the Potency result is “inactive”.
On to `CSc1ccc(CCNC(=O)c2ccc3c(c2)nc2n3CCOC2)cc1`, for which the Potency entry was “inactive”.
As to `CC1Cc2cc(S(=O)(=O)CCC(=O)Nc3ccc(F)c(Cl)c3)ccc2N1C(=O)C1CC1` (centres undefined), the Potency result was “inactive”.
Then `CN(C)c1ccc(-c2nc(NCCN3CCOCC3)c3ccccc3n2)cc1`, with “inactive”; and `CCOc1ccccc1-n1c(SCC(=O)NCc2ccco2)nnc1-c1ccncc1`, with “inactive”; and `CCOC(=O)c1cc2c(=O)n3ccccc3nc2n(CCCOC)c1=NC(=O)C(C)Oc1ccccc1` (centres undefined), with “inactive”.
Turning to `CC[C@H](C)C(=O)N[C@H]1CCCN1C(=O)/C=C/c1ccccc1`, the Potency entry is “inactive”.
Take `Cc1ccc(S(=O)(=O)N2CCOCC2)cc1NC(=O)c1ccncc1`: the Potency result was “inactive”.
Regarding `Cn1cc(-c2nc3cncnc3n(-c3ccccc3)c2=O)c2ccccc21`, the Potency result is “inactive”.
The result for `CS(=O)(=O)N1CCC2(CC1)CN(c1ccncc1)C2` reads “inactive”.
As to `Cc1nnc(NC(=O)CSc2nc3c([nH]c4ccccc43)c(=O)n2-c2cccc(Cl)c2)s1`, the Potency entry was “inactive”.
Then `COCc1[nH]nc2c1C(C1C=CCCC1)C(C#N)=C(N)O2` (centres undefined), with 31.6 µM (active).
Turning to `COc1ccccc1CCn1c(=O)c(-c2cn(C)c3ccccc23)nc2cncnc21`, the Potency result was “inactive”.
Turning to `COc1cccc(-c2nc3ccc(N4CCN(C)CC4)cc3[nH]2)c1`, the Potency was 14.1 µM (active).
The result for `COc1ccccc1-c1nc(NCc2cccs2)c2ccccc2n1` reads “inactive”; that for `COc1ccc2c(c1)CCc1cnc(-n3ncc(C(=O)NCCN4CCOCC4)c3C)nc1-2`, “inactive”; that for `O=C(O)C1CCN(c2ncnc3ccc(-c4ccccc4C(F)(F)F)cc23)CC1`, “inactive”.
Then `Cn1c(SCC(=O)N2CCCc3ccccc32)ncc(C(=O)Nc2ccc(F)cc2)c1=O`, with “inactive”; and `O=C1C(c2ccccn2)=[N+]([O-])c2ccccc21`, with “inactive”.
Then `CCOc1ccc(NC(=O)C(C)N2C(=O)c3ccccc3C2=O)cc1` (centres undefined), with “inactive”; and `COc1cc(SC)ccc1C(=O)Nc1nc(C)cs1`, with 3.16 µM (active).
With `COc1ccc(Nc2ncc(C(=O)Nc3cc(C)ccc3OC)c3ccccc23)cc1`, the Potency entry is “inactive”.
Then `C#CCCCCCCCCCCCCCCCC(=O)O`, with “inactive”; and `CC(=O)c1c(O)c(C)c(O)c(Cc2c(O)c3c(c(C(=O)/C=C/c4ccccc4)c2O)OC(C)(C)C=C3)c1O`, with “inactive”; and `COc1ccc(CCNC(=O)c2nnc(CS(=O)(=O)c3ccccc3)o2)cc1OC`, with “inactive”.
Then `O=C(c1cccc(C(=O)N2CCN(c3ccc(F)cc3)CC2)c1)N1CCN(c2ccc(F)cc2)CC1`, with 39.8 µM (active).
